Assay outcomes from PubChem BioAssay.
The list is not random: actives were taken first. Their share in the collection is about 19%.
Pf growth 96h – P. falciparum growth inhibition at 96 hours. P. falciparum luciferase reporter growth, 96 h. Potency, µM (series often up to 28.7 µM), inactives show at the highest dose activity change, negative = inhibition, usual class: inhibitors. actives 6.9% (n = 320,000). AID 504834; also: potency is read from the fitted curve at half-maximal effect; % is scaled to controls: 0 for no effect and ±100 for the full control effect
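96 h incubation, 37 C, 5% CO2, of luciferase-reporter P. falciparum-infected RBCs (2% hematocrit, 0.05% parasitemia final) with test compounds; endpoint luminescence.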
Lassa entry inh – blocks Lassa virus binding to or entry into cells. Potency, µM (highest dose often 37.9 µM), inactives show top-dose activity change, negative = inhibition, most hits filed as inhibitors. actives 1.2% (n = 300,000). Lassa virus pseudotype entry inhibition, cell reporter; calls by dose curve; tested in HEK293 cells; also: potency is read from the fitted curve at half-maximal effect; % is scaled to controls: 0 for no effect and ±100 for the full control effect; nearly all actives have a fitted effect of over 50% in size
Marburg entry inh – blocks Marburg virus binding to or entry into cells | Marburg virus pseudotyped entry inhibition, cell reporter | Potency, µM (titrated, usually from 37.8 µM), without a hit: top-dose activity change, negative = inhibition, usual class: inhibitors | actives 1.8% (n = 300,000); calls by dose curve; tested in HEK293 cells; also: potency is read from the fitted curve at half-maximal effect; % is scaled to controls: 0 for no effect and ±100 for the full control effect
CHX counter – affects cycloheximide protein synthesis inhibition readout, counter-screen. cell reporter, cycloheximide protein synthesis inhibition counterscreen. max response, %. actives 12% (n = 300,000); in the data active = max response mostly above about 13%, no sharp cut-off; inactive = mostly below about 14%; also: read at 38.3 µM for the half of the compounds with a filed dose; 0% is about no effect
Shiga inhibitor – inhibitors of Shiga toxin in Vero cells | AID 2315 | inhibition, % at 38.7 µM | Vero cells, Shiga toxin protein synthesis inhibition reporter | actives 9.2% (n = 290,000); in the data active = inhibition mostly above about 28%, no sharp cut-off; inactive = mostly below about 43%; also: 0% is about no effect
Pf growth 48h – inhibits P. falciparum growth in the first generation, 48 h | actives 5.9% (n = 310,000) | Potency, µM (series often up to 28.7 µM), without a hit: top-dose activity change, negative = inhibition, usual class: inhibitors | P. falciparum luciferase growth in erythrocytes, 48 h | AID 504832; also: potency is read from the fitted curve at half-maximal effect; % is scaled to controls: 0 for no effect and ±100 for the full control effect
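Luciferase-expressing P. falciparum in infected erythrocytes (2% hematocrit, 0.1% parasitemia final) in RPMI 1640/0.5% Albumax were exposed to compound for 48 hours at 37 C, 5% CO2; growth read as luminescence.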
The depositor's hits bear a star; i = inactive; ? = inconclusive; nt = not tested or not shown; + = active, no number; [ ] = remark or other dose. Unless noted, calls follow the shape of the dose curve; as a rule, active = well fitted inhibition curve with a large enough effect; inconclusive = small, poorly fitted or top-dose-only effect, or another doubt; inactive = no such curve, though single readings can be large or run the other way.

SMILES	Pf growth 96h	Lassa entry inh	Marburg entry inh	CHX counter	Shiga inhibitor	Pf growth 48h
Cc1ccccc1Cn1c(COc2ccc(Cl)cc2)nc2ccccc21	nt	-18.4%[46.1 µM]	-13.3%[46.1 µM]	nt	nt	nt
CCc1ccc(-c2cc(C)no2)cc1S(=O)(=O)NCc1ccco1	28.9%	-20.6%[46.1 µM]	nt	29.6*	42.4*	-17.0%
COC(=O)/C(=C\C(=O)c1ccccc1)Nc1ccc(OC)cc1	126.9%	-6.9%	3.3%[46.1 µM]	50.3*	58.2*	110.5%
CC(C)(C)c1ccc(C(=O)NCc2ccccc2)cc1	9.28µM*	nt	nt	25.6*	52.8*	142.1%
CCN(CC)CCN1C(=O)C(=O)/C(=C(/O)c2ccc(OC)cc2)C1c1ccco1 (centres undefined)	0.928µM*	14.5%	?	12.8	45.8	-6.2%
O=C(Cn1cnc2ccccc2c1=O)c1ccc(Br)cc1	?	?	?	27.7*	45.0*	150.1%
CCOc1ccccc1CNC(=O)c1ccc2c(c1)sc1nc(-c3ccccc3)cn12	nt	5.0%[46.1 µM]	nt	nt	nt	nt
O=C(c1ccccc1)N1N=C(c2ccccc2)CC1c1ccccc1 (centres undefined)	2.33µM*	13.4%[46.1 µM]	?	-2.7	12.8	nt
Cc1ccc(CSc2ccc(-c3cccs3)nn2)cc1	150.3%	?	-20.0%	46.2*	46.7*	149.5%
CCc1ccc(C(C)NC(=S)NC2CCCCC2)cc1 (centres undefined)	61.3%	nt	nt	-1.9	-1.2	?
CCS(=O)(=O)N1Cc2ccccc2CC1C(=O)Nc1nc(C)cs1 (centres undefined)	306.0%	?	?	42.5*	84.9*	i
O=C(COc1ccccc1C(=O)NCc1ccccc1)Nc1ccccc1	-27.4%	nt	nt	nt	nt	?
CCCc1nnc(NC(=O)CCC(=O)Nc2ccc(Cl)cc2)s1	-5.7%	nt	nt	0.3	-1.2	17.9%
Cc1ccc(NC(=O)CSc2nsc(SCC(=O)Nc3ccc(C)cc3C)c2C#N)c(C)c1	8.0%	-20.8%	16.6%[46.1 µM]	-2.1	-2.2	5.2%
COc1ccc(/C=N/O)cc1COc1ccc(NC(C)=O)cc1	7.38µM*	2.2%	?	-1.3	9.0	7.3%
COc1ccc(N=Cc2[nH]c3ccccc3c2O)cc1	160.4%	18.8%	-18.1%	30.6*	42.2*	16.7%
COCCCn1c(=N)c(C(=O)NCc2ccco2)cc2c(=O)n3cccc(C)c3nc21	nt	19.4%[46.1 µM]	3.7%[46.1 µM]	nt	nt	nt
CNC(=O)c1ccsc1NC(=O)CS(=O)(=O)c1ccc(Cl)cc1	?	nt	nt	-5.1	-11.0	6.8%
O=C(CSc1nnc(-c2ccccc2Cl)o1)Nc1ccccn1	23.6%	nt	nt	48.1*	73.2*	37.1%
Cc1ccc(Cl)cc1NC(=O)c1cccc(NC(=O)N2CCSc3ncccc32)c1	nt	0.5%[46.1 µM]	nt	nt	nt	nt
O=C(/C=C/c1ccccc1)NC1CC2CCC1C2 (centres undefined)	-13.1%	?	?	44.8*	106.1*	-1.9%
COCCNC(=O)/C(C#N)=C\c1ccc(CNS(=O)(=O)c2ccc(C)cc2)o1	-1.7%	nt	nt	0.3	15.4	-5.3%
COCCCNc1ncnc2c1[nH]c1ccccc12	7.9%	nt	nt	-1.8	-8.6	-13.3%
O=C(N/N=C/c1ccccn1)NC12CC3CC(CC(C3)C1)C2	50.6%	20.7%[46.1 µM]	?	39.2*	70.1*	0.1%
COc1ccccc1CCNC1CCCC(C)C1 (centres undefined)	161.5%	1.0%	?	1.5	-12.4	-15.6%
SMILES	Pf growth 96h	Lassa entry inh	Marburg entry inh	CHX counter	Shiga inhibitor	Pf growth 48h
COc1ccc(C(OC(=O)c2ccco2)C(=O)NC2CCCCC2)cc1 (centres undefined)	-8.0%	-12.0%	-6.9%	-1.9	-4.6	-13.7%
Cc1ccc(/C=N/Nc2nncn2N)cc1	-11.2%	?	?	-0.7	12.8	?
COc1ccccc1NC(=O)c1cccc(NC(=O)c2ccco2)c1	?	-19.6%	?	-0.6	-1.5	-20.3%
O=C(/C=C/c1ccc([N+](=O)[O-])s1)N1CCCC1	10.4µM*	nt	nt	-1.6	10.0	13.1µM*
CC(C)Oc1ccc(CNC(=O)CC(c2ccccc2)c2cc(Cl)ccc2O)cc1 (centres undefined)	?	7.3µM*	?	9.8	-13.4	?
COc1ccccc1OCc1ccc(C(=O)N(C)C)o1	91.1%	8.2%	?	25.2*	50.7	?
CCOC(=O)c1sc(Nc2nc3c(OC)cccc3s2)cc1C	-64.0%	?	?	52.7*	107.9*	-57.5%
CC(=O)N1CCC(N(C(=O)Nc2ccc(C)c(C)c2)C2CCCC2)CC1	nt	4.8%	16.2%	13.8*	0.6	15.8%
Cn1cc(Br)c(C(=O)NNC(=O)Nc2ccccc2C(F)(F)F)n1	33.1%	7.6%	6.5%	26.2*	50.7	18.5%
O=S(=O)(O)c1cc(Cl)cc(N=Nc2ccc(O)cc2O)c1O	nt	-19.5%	-3.7%	nt	nt	nt
CC(=O)c1ccc(NC(=O)CNC2CCCCC2)cc1	3.7%	-1.0%	27.3%	11.1	7.8	0.4%[0.00184 µM]
CCc1ccc(NC(=O)Cn2nnc(C(=O)NCCc3ccccc3)c2N)cc1	nt	14.0%[46.1 µM]	-19.5%[46.1 µM]	nt	nt	nt
COc1ccc(S(=O)(=O)Nc2ccc3c(c2)OCCO3)cc1OC	-0.1%	0.5%[46.1 µM]	22.9%[46.1 µM]	22.7*	64.8*	4.3%
COC(=O)CSc1nnc(COc2ccc([N+](=O)[O-])cc2)n1C	25.4%	33.0%[46.1 µM]	1.3%[46.1 µM]	-2.4	-12.8	1.7%
C(=N\Nc1nnnn1-c1ccccc1)/c1ccncc1	-0.2%	9.5%	?	-1.7	5.5	30.8%
C=CCOc1ccc(C2C(C(=O)c3ccco3)=C(O)C(=O)N2Cc2cccnc2)cc1 (centres undefined)	nt	6.3%	0.9%	17.6	+	-11.0%
COc1ccc(-c2cc(-c3nnc(-c4ccncc4)o3)c3ccccc3n2)cc1	9.28µM*	13.1%	-2.7%	-1.5	-7.5	?
O=C(NCc1ccc(F)cc1)c1ccccc1OCc1ccccc1	?	?	?	-4.3	-9.7	?
COc1ccc(N(CC(=O)NCc2ccccc2OC)S(=O)(=O)c2ccc(C)cc2)cc1Cl	28.9%	nt	nt	5.0	-30.1	?
Cc1ccc(C(=O)N2N=C(c3ccccc3O)CC2c2ccccc2)cc1 (centres undefined)	?	6.1%[46.1 µM]	0.6%[46.1 µM]	-1.5	-1.4	10.4µM*
Cc1ccccc1OCC(=O)Nc1cccc2nsnc12	?	19.3%	-13.6%	-2.1	1.5	136.9%
C=CCNc1nc(NCc2ccco2)nc(OCC)n1	6.4%	7.2%	-7.4%	-4.4	33.5	4.9%
CCN(CC)CCNC(=O)C1(O)c2cc(Br)ccc2NC(=O)N1c1ccccc1 (centres undefined)	2.62µM*	nt	nt	0.6	-2.2	-3.0%[0.00184 µM]
O=c1/c(=C\c2ccccn2)sc2n1CN(c1ccccc1)CN=2	nt	nt	14.5%	nt	nt	nt
COc1cccc(-c2noc(C3CC(=O)N(c4ccc(F)cc4)C3)n2)c1OC (centres undefined)	nt	0.6%[46.1 µM]	nt	nt	nt	nt
O=C(CCc1ccccc1)Nc1cccnc1Cl	70.5%	-1.0%[46.1 µM]	?	17.6*	40.3	55.5%
